Calls of active or inactive are those of the source. The calls were made as follows: active = hit-call score of the fitted dose curve at least 0.9, where 1 is the maximum; inactive = score below 0.9.

Results on 40 compounds are retold here after PubChem BioAssay (EPA / NIEHS).

Read-out in this experiment: Plasminogen activator inhibitor-1 (PAI1), SERPINE1 (gene 5054)
The experiment can be described thus: BSK_BE3C_PAI1: BioMAP Diversity Plus: BE3C Assay for Plasminogen activator inhibitor-1 (PAI1) Biomarker Activity (AID 2283037). The following applies: primary human bronchial epithelial cells; actives raise or lower the signal. How it is done: BSK_BE3C is a cell-based, multiplexed-readout assay that uses bronchial epithelial cell, a human lung primary cell, with measurements taken at 24 hours after chemical dosing in a 96-well plate.BSK_BE3C_PAI1 is an assay component measured in the BSK_BE3C assay. It measures PAI-1 antibody related to regulation of gene expression using ELISA technology.Data from the assay component BSK_BE3C_PAI1 was analyzed into 1 assay endpoint. This assay endpoint, BSK_BE3C_PAI1, was analyzed with bidirectional fitting relative to DMSO as the negative control and baseline of activity. Using a type of binding reporter, gain or loss-of-signal activity can be used to understand changes in the signaling as they relate to the gene SERPINE1. Furthermore, this assay endpoint can be referred to as a primary readout, because this assay has produced multiple assay endpoints where this one serves a signaling function. To generalize the intended target to other relatable targets, this assay endpoint is annotated to the cytokine intended target family, where the subfamily is plasmogen activator inhibitor.
The levels of cell surface (or secreted, indicated by the prefix "s") biomarker endpoints were measured by ELISA. Overt cytotoxicity to cells in confluent adherent cultures (all systems other than the BT system) was assessed by measuring total protein levels using sulforhodamine B (SRB) staining in parallel cultures at the time of biomarker measurements, indicated as SRB endpoints. For proliferation assays for adherent cell types, individual cell types are cultured at sub-confluence and relative cell numbers quantified by SRB staining at time points optimized for each system (48 h: 3C and CASM3C systems; 72 h: BT and HDF3CGF systems; 96 h: SAg system). SRB was performed by staining cells with 0.1% SRB after fixation with 10% TCA and reading wells at 560 nm.Viability and proliferation of PBMC (T cells) was quantified by Alamar Blue reduction for the SAg and BT systems. For PBMC viability (referred to as PBMC Cytotoxicity within the assay endpoint names), cells were plated (75,000/well in a 96-well plate) and then chemical samples added for 1 h before addition of activators, SEB and TSST-1 (20 ng/mL final concentration each). Cells were incubated for 90 h. Then, Alamar Blue (20 uL/well) (Invitrogen, Cat DAL1100) was added for 6 h, and the plates were read with a fluorescence microplate reader at 546/580 nm (excitation/emission). For PBMC proliferation, cells were plated and activated as above but incubated for only 16 h prior to addition of Alamar Blue. Plates were read after 6 h.
Regarding `CCOP(=S)(OCC)Oc1nc(Cl)c(Cl)cc1Cl`, the outcome was inactive.

As for `CC(=O)[O][Hg][c]1ccccc1`, the AC50 (as a rule, the midpoint of the concentration-response curve, whichever way the signal moves) is 1.42 µM (active). As for `COP(=S)(OC)Oc1ccc(Sc2ccc(OP(=S)(OC)OC)cc2)cc1`, the result was inactive.

As to `CN(C)N=O`, the result was inactive.

Consider `ClC(Cl)=C(Cl)C(Cl)=C(Cl)Cl`, for which the concentration at half-maximal activity (AC50) is 20 µM (active).

As for `CCCCC(CC)CO[N+](=O)[O-]` (stereo not given), the outcome was inactive.

For the compound `CC(C)(c1ccccc1)c1ccc(O)c(C(C)(C)c2ccccc2)c1`, the AC50 is 14.3 µM (active). Turning to `COP(=S)(OC)Oc1cc(Cl)c(Cl)cc1Cl`, the AC50 is 8.51 µM (active).

As for `CC1(C)Cc2cccc(O)c2O1`, the outcome was inactive. The same measure, in the same setting: next, `BrCCBr`: “inactive”; `C(=NC1CCCCC1)=NC1CCCCC1`: “inactive”.

Take `O=C1C2(Cl)C3(Cl)C4(Cl)C(Cl)(Cl)C5(Cl)C3(Cl)C1(Cl)C5(Cl)C24Cl` (stereo not given): the concentration at half-maximal activity (AC50) is 8.29 µM (active). Take `CC(=O)OC(c1ccccc1)C(Cl)(Cl)Cl` (stereo not given): the outcome was inactive. In the case of `O=S(=O)(c1ccc(Cl)cc1)c1ccc(Cl)cc1`, the outcome was inactive.

Consider `COc1cc(-c2ccc(N)c(OC)c2)ccc1N`, for which the result was inactive. On to `CCCCCCCCC(=O)NCc1ccc(O)c(OC)c1`, for which the AC50 is 20 µM (active).

Take `O=C(O)C(F)(F)C(F)(F)C(F)(F)C(F)(F)C(F)(F)C(F)(F)F`: the outcome was inactive. Take `CCCCCCCCc1ccc(O)cc1`: the AC50 is 33.9 µM (active). Regarding `CC(C)CCCCCCOC(=O)c1ccccc1C(=O)OCCCCCCC(C)C`, the outcome was inactive. For the compound `CCNc1nc(NC(C)(C)C)nc(SC)n1`, the outcome was inactive. For the compound `C=C(C)C(=O)[O][Sn]([CH2]CCC)([CH2]CCC)[CH2]CCC`, the half-maximal activity concentration (AC50) is 0.146 µM (active).

As to `C=CC(=O)OCCCCCC(C)C`, the outcome was inactive. As for `COP(=S)(OC)Oc1c(Cl)cc(C)cc1Cl`, the outcome was inactive. As to `C[C@]12CCC(=O)C[C@@H]1CC[C@@H]1[C@@H]2CC[C@]2(C)[C@@H](O)CC[C@@H]12`, the outcome was inactive. On the same count and under the same terms, the value for `OCc1ccco1` was “inactive”. With `O=[N+]([O-])c1ccc(O)c([N+](=O)[O-])c1`, the AC50 is 30.5 µM (active).

In the case of `O=C(OC1CCCCC1)c1ccccc1C(=O)OC1CCCCC1`, the outcome was inactive. For the compound `Oc1c(I)cc(I)cc1I`, the AC50 was 1.83 µM (active). For the compound `CC12CC1(C)C(=O)N(c1cc(Cl)cc(Cl)c1)C2=O` (stereo not given), the outcome was inactive. Take `Nc1cccc2ccccc12`: the outcome was inactive. As for `COc1cc(OC)nc(NC(=O)NS(=O)(=O)c2ncccc2C(=O)N(C)C)n1`, the result was inactive. Turning to `CC(C)(OO)c1ccccc1`, the outcome was inactive.

As for `NC(=S)Nc1ccccc1`, the result was inactive. `CCSC(C)CC1CC(=O)C(C(CC)=NOC/C=C/Cl)=C(O)C1` (stereo not given): the result was inactive.

For `O=[N+]([O-])c1ccc2c3c(cccc13)CC2`, the result was inactive. `Oc1ccc(-c2ccccc2)cc1`: the outcome was inactive.

Turning to `COC(=O)c1sccc1S(=O)(=O)NC(=O)Nc1nc(C)nc(OC)n1`, the result was inactive. Take `CCC(=O)C(CC(C)N(C)C)(c1ccccc1)c1ccccc1` (stereo not given): the result was inactive. As to `C[C@@H]1C[C@@H]([C@H](O)CC2CC(=O)NC(=O)C2)C(=O)[C@@H](C)C1`, the AC50 is 1.63 µM (active).

Turning to `O=C(Nc1ccc2[nH]ccc2c1)c1cc2cc(F)ccc2n1Cc1cccc(F)c1`, the AC50 was 5.51 µM (active).
